Screening results as filed in PubChem BioAssay.
G9a inh: qHTS Assay for Inhibitors of Histone Lysine Methyltransferase G9a; hit rate 8.8% among 350,000; Histone-lysine N-methyltransferase EHMT2 (Homo sapiens), Q96KQ7; G9a H3K9 monomethylation, AlphaScreen, 2 h; Potency, µM (top dose mostly 102 µM), for inactives: at the top dose activity, negative = inhibition, hits mostly inhibitors; also: % is scaled to controls: 0 for no effect and ±100 for the full control effect; nearly all actives have a fitted effect of over 75% in size
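Quantitative HTS format: methyltransferase activity on a biotin-tagged H3K9 peptide is measured by AlphaScreen, using a rabbit anti-monomethyl-H3K9 antibody with streptavidin donor and anti-IgG acceptor beads. Final levels are 20 nM enzyme, 500 nM peptide, 20 uM SAM; 2 h RT.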
L3MBTL1 inh: qHTS Assay for the Inhibitors of L3MBTL1 | Lethal(3)malignant brain tumor-like protein 1 (Homo sapiens), Q9Y468 | AlphaScreen L3MBTL1–H3K9me1 peptide binding | Potency, µM (titrated, usually from 57.1 µM), for the others: at the top dose activity, negative = inhibition, hits mostly inhibitors | hit rate 0.66% among 230,000; also: % is scaled to controls: 0 for no effect and ±100 for the full control effect; nearly all actives have a fitted effect of over 60% in size
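L3MBTL1 (50 nM) pre-complexed 30 min with biotinylated H3(1-15)K9me1 peptide (75 nM), then compounds added for 30 min at room temperature; AlphaScreen streptavidin donor/nickel chelate acceptor beads (10 ug/mL final) read after 30 min dark incubation.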
BAZ2B block: qHTS Assay for Inhibitors of BAZ2B; AlphaScreen BAZ2B-H3K14Ac peptide displacement; Potency, µM (titrated, usually from 114 µM), inactives show at the top dose activity change, negative = inhibition, usual class: inhibitors; hit rate 4.4% among 360,000; Bromodomain adjacent to zinc finger domain protein 2B (Homo sapiens), Q9UIF8; also: % is scaled to controls: 0 for no effect and ±100 for the full control effect; nearly all actives have a fitted effect of over 60% in size
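AlphaScreen displacement: compounds (up to 110uM) incubated 30 min at room temperature with a preformed 50 nM BAZ2B/50 nM biotinylated H3K14Ac peptide complex in PBS pH 7.4 with Tween-20. Donor and acceptor beads at 10 ug/mL final added, 20 min light-protected before reading.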
HP1b binding inh: HTS for Inhibitors of HP1-beta Chromodomain Interactions with Methylated Histone Tails; Potency, µM (top dose mostly 114 µM), without a hit: at the top dose activity change, negative = inhibition, most hits filed as inhibitors; AlphaScreen HP1-beta / biotin-H3K9me3 peptide binding; hit rate 0.56% among 390,000; Chromobox protein homolog 1 (Homo sapiens), P83916; AID 540317, 2011; also: nearly all actives have a fitted effect of over 70% in size
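HP1-beta protein (50 nM final) preincubated 30 min at room temperature with biotinylated H3(1-18)K9me3 peptide (50 nM) in PBS pH 7.4, 0.01% Tween-20, then compound added for 30 min. AlphaScreen streptavidin donor/nickel chelate acceptor beads (10 ug/mL final), 30 min dark, luminescence read.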
JMJD2A Tudor: qHTS Assay for Inhibitors of JMJD2A-Tudor Domain; Lysine-specific demethylase 4A (Homo sapiens), O75164; AlphaScreen JMJD2A-Tudor / H3K4me3 peptide binding; Potency, µM (titrated, usually from 114 µM), without a hit: at the highest dose activity change, negative = inhibition, usual class: inhibitors; hit rate 4.4% among 390,000; AID 504339, 2011; also: % is scaled to controls: 0 for no effect and ±100 for the full control effect; nearly all actives have a fitted effect of over 50% in size
* marks the source's active call; other numbers are inactive results; [ ] = dose if it differs, or a comment. Hits are enriched below; roughly 11% of the tested compounds scored in any of these assays. Calls follow the shape of the dose curve; as a rule, active = well fitted inhibition curve with a large enough effect; inconclusive = small, poorly fitted or top-dose-only effect; inactive = no such curve, though single readings can be large or run the other way. Potency is read from the fitted curve at half-maximal effect.

How did O=C(c1ccc(Cl)cc1Cl)N1CCC(c2nc3c(nnn3Cc3ccco3)c(=O)[nH]2)CC1 do in these assays?
G9a inh: 45µM*; L3MBTL1 inh: -6%; BAZ2B block: -7%; HP1b binding inh: 11%; JMJD2A Tudor: -10%

What do the screens show for `O=C(CSc1ncn(-c2ccccc2)n1)Nc1ccc2c(c1)OCO2`?
G9a inh: inconclusive; L3MBTL1 inh: 0%; BAZ2B block: -1%; HP1b binding inh: 12%; JMJD2A Tudor: 89µM*

What do the screens show for `CC(=O)c1cccc(NS(=O)(=O)c2ccc3[nH]c4c(c3c2)CCCCC4)c1`?
G9a inh: 16µM*; BAZ2B block: -37%[57.1 µM]; HP1b binding inh: -21%; JMJD2A Tudor: inconclusive

What do the screens show for `O=C(O)CC/C(=N/NC(=O)c1cn(-c2ccccc2)nc1-c1ccccc1)C(=O)O`?
G9a inh: 35µM*; L3MBTL1 inh: 1%; BAZ2B block: inconclusive; HP1b binding inh: 14%; JMJD2A Tudor: inconclusive

What do the screens show for `O=C(NNc1cccc(Cl)n1)Nc1ccc(Cl)cc1`?
G9a inh: inconclusive; L3MBTL1 inh: 6%; BAZ2B block: 6%; HP1b binding inh: 36%; JMJD2A Tudor: 8%

Results for O=C(c1ccccc1F)N(Cc1nc2ccccc2c(=O)[nH]1)C1CCCC1 ?
G9a inh: -32%; L3MBTL1 inh: 2%; BAZ2B block: -3%; HP1b binding inh: 15%; JMJD2A Tudor: -3%

How did CCN(CC)S(=O)(=O)c1ccc(N2CCOCC2)c(NC(=O)c2ccc(N3CCCC3=O)cc2)c1 do in these assays?
G9a inh: 50µM*; L3MBTL1 inh: -6%; BAZ2B block: -1%; HP1b binding inh: 16%; JMJD2A Tudor: -14%

Results for COc1cccc(NC(=S)Nc2cc(C(=O)O)ccc2N2CC3CC(C2)c2cccc(=O)n2C3)c1 (configuration not stated) ?
G9a inh: 40µM*; BAZ2B block: -22%; HP1b binding inh: -12%; JMJD2A Tudor: -26%

Results for CCC1CCCCN1S(=O)(=O)c1cc2c(cc1C)NC(=O)CO2 (configuration not stated) ?
G9a inh: -38%[59 µM]; BAZ2B block: -10%; HP1b binding inh: 23%; JMJD2A Tudor: -12%

How did O=[N+]([O-])c1cc(F)cc(F)c1Nc1cc(F)cc(F)c1 do in these assays?
HP1b binding inh: inconclusive; JMJD2A Tudor: 45µM*

How did O=P(c1ccccc1)(c1ccccc1)c1nc(-c2ccccc2)oc1N1CCOCC1 do in these assays?
G9a inh: 0%[59 µM]; L3MBTL1 inh: -11%; BAZ2B block: inconclusive; HP1b binding inh: -3%; JMJD2A Tudor: -20%

How did COc1ccc(OC)c(C(c2nnnn2CC2CCCO2)N2CCN(C)CC2)c1 (configuration not stated) do in these assays?
G9a inh: inconclusive; BAZ2B block: 79µM*; HP1b binding inh: 17%; JMJD2A Tudor: -14%

Results for CCOC(=O)c1c(/N=C/N(C)C)sc2c1CCC2 ?
G9a inh: -18%[59 µM]; L3MBTL1 inh: -5%; BAZ2B block: inconclusive; HP1b binding inh: -13%; JMJD2A Tudor: -34%

What do the screens show for `O=C(O)CNS(=O)(=O)c1cccc2nsnc12`?
G9a inh: 3%[12.7 µM]; BAZ2B block: -27%; HP1b binding inh: 10%; JMJD2A Tudor: 14µM*

What do the screens show for `C(#Cc1ccccc1)CN1CCN(c2ccccn2)CC1`?
G9a inh: inconclusive; L3MBTL1 inh: -3%; BAZ2B block: 50µM*; HP1b binding inh: 1%; JMJD2A Tudor: inconclusive

Results for CC1=Nc2ccccc2/C1=C/c1c(C)[nH]c2ccccc12 ?
HP1b binding inh: inconclusive; JMJD2A Tudor: 56µM*

Results for CCCC(=O)Nc1nc(-c2ccc3c(c2)OCCO3)cs1 ?
G9a inh: inconclusive; L3MBTL1 inh: 1%; BAZ2B block: -21%; HP1b binding inh: 22%; JMJD2A Tudor: -11%

What do the screens show for `CCN1CCN(C2=CC3=CC(=C(C#N)C#N)CCC3CC2)CC1` (configuration not stated)?
G9a inh: 45µM*; BAZ2B block: -25%; HP1b binding inh: 50%; JMJD2A Tudor: 9%

Results for C=CCN1C(=O)c2ccc(C(=O)OCC(=O)Nc3ccc(S(N)(=O)=O)cc3)cc2C1=O ?
G9a inh: 50µM*; L3MBTL1 inh: -3%; BAZ2B block: 8%; HP1b binding inh: -16%; JMJD2A Tudor: -25%

Results for COC(=O)C1=C(C)N(Cc2ccccc2)C(=NCc2cccc(C(F)(F)F)c2)N[C@H]1c1cccc(C(F)(F)F)c1 ?
L3MBTL1 inh: 16%; BAZ2B block: -31%; HP1b binding inh: 24%; JMJD2A Tudor: -24%

Results for COc1ccc(S(=O)(=O)NCC(c2ccco2)S(=O)(=O)c2cccs2)cc1OC (configuration not stated) ?
G9a inh: 9%[59 µM]; BAZ2B block: -13%; HP1b binding inh: -4%; JMJD2A Tudor: -10%

What do the screens show for `CCN(CC)S(=O)(=O)c1ccc(C)c(NC(=O)COc2ccc(Cl)cc2Br)c1`?
G9a inh: 45µM*; L3MBTL1 inh: 2%; BAZ2B block: -29%; HP1b binding inh: 40%; JMJD2A Tudor: -15%

How did Cc1ccc(C)c(N2CCN(C(c3ccncc3)c3nnnn3Cc3ccccc3)CC2)c1 (configuration not stated) do in these assays?
G9a inh: 3.2µM*; L3MBTL1 inh: 0%; BAZ2B block: inconclusive; HP1b binding inh: 4%; JMJD2A Tudor: 79µM*

What do the screens show for `O=C(CN1CCCC1)N1CCCc2ccccc21`?
L3MBTL1 inh: -7%; BAZ2B block: 50µM*; HP1b binding inh: inconclusive; JMJD2A Tudor: 3.5µM*

How did Cc1cc(SCC(=O)c2ccc(O)c(O)c2)n2nc(C)c(-c3ccccc3)c2n1 do in these assays?
G9a inh: 11µM*; L3MBTL1 inh: -23%; BAZ2B block: inconclusive; HP1b binding inh: 4%; JMJD2A Tudor: -19%[11.4 µM]

How did Cc1nc(N2CCCCCC2)c2ccccc2n1 do in these assays?
G9a inh: inconclusive; L3MBTL1 inh: -3%; BAZ2B block: -2%; HP1b binding inh: 21%; JMJD2A Tudor: -2%

What do the screens show for `O=C1CN(C(=O)COc2ccc(Cl)cc2Cl)C(c2ccc(F)cc2)c2cc(F)ccc2N1` (configuration not stated)?
G9a inh: -47%[59 µM]; BAZ2B block: -9%; HP1b binding inh: 13%; JMJD2A Tudor: -18%
